Data published in PubChem BioAssay (EPA / NIEHS).
Inconclusive results are not listed. Calls of active or inactive are those of the source. How the source made its calls: active means hit-call score of the fitted dose curve at least 0.9, where 1 is the maximum; inconclusive means response in the unintended direction; inactive means score below 0.9.

assay: TOX21_p53_BLA_p2_viability: Viability Assessment in the Tox21 HCT-116 p53 Agonism Beta-lactamase Assay, Phase 2 (AID 2283591);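 further: compound exposure lasted 16 h at 37 °C; actives lower the ATP signal meaning cytotoxicity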
In short: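 HCT116 p53-bla cells, 4000/well, dosed after 5 h plating (217-fold dilution of DMSO stocks) and incubated 16 h at 37C. Viability taken as cellular ATP by CellTiter-Glo luminescence after 30 min RT; signal loss marks cytotoxicity.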

Compound	outcome
CCCCCCCCCC(C)=O	inactive
CC(=O)OC(C)c1ccccc1 (centres undefined)	inactive
O=C(Oc1ccccc1)c1ccccc1C(=O)Oc1ccccc1	inactive
C=C(C)C(=O)OCCCCCCCCCCCC	inactive
Nc1ccnc(=O)[nH]1	inactive
CC(C)(C)C1CCC(=O)CC1	inactive
O=C(Cl)c1ccc(C(=O)Cl)cc1	inactive
O=C(Cl)c1c(Cl)c(Cl)c(C(=O)Cl)c(Cl)c1Cl	inactive
CC1=C(O)C(=O)C(C)O1 (centres undefined)	inactive
CCCC/C=C/C=C\C=O	inactive
O=C(O[C@@H]1Cc2c(O)cc(O)cc2O[C@@H]1c1cc(O)c(O)c(O)c1)c1cc(O)c(O)c(O)c1	inactive
CCCCOCCOC(=O)COc1ccc(Cl)cc1Cl	inactive
CC1(C)CCC[C@]2(C)[C@H]3CC(=O)O[C@]3(C)CC[C@@H]12	inactive
CCCCCCCCCCCCCC(=O)OC(C)C	inactive
CC(C)c1ccc(O)c(C(C)C)c1	inactive
C=CCCCCCCCCO	inactive
N#Cc1ccc(C2CCCc3cncn32)cc1 (centres undefined)	inactive
CCCCCCOc1ccc(N)cc1	inactive
COCC(=O)O	inactive
C=CCNCC=C	inactive
CC(C)C(=O)OCCOc1ccccc1	inactive
CC(=O)OC1CCCCC1C(C)(C)C (centres undefined)	inactive
CCCCOCC(C)O (centres undefined)	inactive
CC1(C)[C@@H]2CC[C@@]1(C)C(=O)C2	inactive
